This passage reports Potency, outcome and activity change, negative = cytotoxicity results from PubChem BioAssay (NCATS).

Assay [1] in a line: P-glycoprotein substrates identified in KB-3-1 adenocarcinoma cell line, qHTS therapeutic library screen (AID 1346986). Also: nearly all actives have a fitted effect of over 60% in size. As to conditions: KB-3-1 parental cells viability, CellTiter-Glo, 72 h; series mostly up to 44.5 µM. The method, boiled down: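 KB-3-1 parental cells and P-gp-overexpressing KB-8-5-11 (colchicine omitted during assay) plated at 500 cells/well, dosed in dose-response, incubated 72 h at 37 degree C. CellTiter-Glo luminescence read; KB-8-5-11 also tested with tariquidar.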
A general note: qHTS replaces the single test concentration by a dilution series.

Assay [2] can be described thus: P-glycoprotein substrates identified in KB-8-5-11 adenocarcinoma cell line, qHTS therapeutic library screen (AID 1346987). Also: nearly all actives have a fitted effect of over 65% in size. As to activity change, negative = cytotoxicity: % is scaled to controls: 0 for no effect and ±100 for the full control effect. As to conditions: KB-8-5-11 (P-gp overexpressing) viability, CellTiter-Glo, 72 h; series mostly up to 44.5 µM. The method, boiled down: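 P-gp-mediated resistance screen: KB-8-5-11 cells treated 72 h with compounds in dose-response. CellTiter-Glo viability.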

Structures are written as SMILES. Records with an inconclusive call do not appear. Values without a mark were called inactive. Active and inactive are the calls of the source. Calls follow the shape of the dose curve; as a rule, active = well fitted curve in the direction sought with a large enough effect; inconclusive = small, poorly fitted or top-dose-only effect, or another doubt; inactive = no such curve, though single readings can be large; an effect the other way counts as inactive or inconclusive.

Regarding `COC(=O)C1=COC(OC2OC(CO)C(O)C(O)C2O)C2C(C)C(OC(C)=O)C(OC(=O)c3ccccc3)C12` (centres undefined), the Potency entry in assay [1] and in assay [2] was “inactive” in each case.

For the compound `CCOc1ncc(S(=O)(=O)N2CCN(CC)CC2)cc1-c1nc2c(CC)n(CCOC)nc2c(=O)[nH]1`, the Potency result in assay [1] and in assay [2] was “inactive” each time.

On to `COc1cc(/C=C/C(=O)OC[C@H]2O[C@@H](OC3CC(C)=C(C(=O)O)C(C)(C)C3)[C@H](O)[C@@H](O)[C@@H]2O)cc(OC)c1O` (some centres undefined), for which the Potency result in assay [1] and in assay [2] was “inactive” in each case.

For the compound `C/C=C/C=C/C=C/C(=O)O[C@@H]1C=C(CO)[C@](O)(CO)[C@@]2(C)CCCC(C)(C)[C@H]12`, the Potency result in assay [1] and in assay [2] was “inactive” in each case.

Turning to `COC(=O)[C@H](Cc1cccc(C(=N)N)c1)[C@@H](C)NC(=O)c1ccc(-c2cc[n+]([O-])cc2)cc1`, the Potency entry in assay [1] and in assay [2] was “inactive” in each case.

As to `COC(=O)C1=COC(O[C@@H]2O[C@H](CO)[C@@H](O)[C@H](O)[C@H]2O)[C@@H]2[C@@](C)(O)[C@@H](OC(=O)/C=C/c3ccccc3)C[C@]12O` (some centres undefined), the Potency entry in assay [1] and in assay [2] was “inactive” throughout.

Take `C=C1[C@H]2CCC3[C@]4(C)CCC[C@@](C)(C(=O)O)C4CC[C@]3(C2)[C@H]1OC(C)=O` (some centres undefined): the Potency result in assay [1] and in assay [2] was “inactive” each time.

As for `NC(=O)[C@H](Cc1ccccc1)NC(=O)[C@H](CCCN=C(N)N)NC(=O)C12CC3CC(CC(C3)C1)C2`, the outcome in assay [1] and in assay [2] was “inactive [at 9.29 µM]” in each case.

As to `C[C@H]1[C@H](C)CC[C@]2(C(=O)OC3OC(CO)C(O)C(O)C3O)CC[C@]3(C(=O)O)C(=CCC4[C@@]5(C)CC[C@H](O[C@@H]6O[C@@H](C)[C@H](OC7OC(CO)C(O)C(O)C7O)[C@@H](O)[C@H]6O)C(C)(C)C5CC[C@]43C)[C@H]12` (some centres undefined), the outcome in assay [1] was “inactive [at 9.29 µM]”. Also, the activity change, negative = cytotoxicity in assay [2] is -1.84% [at 9.29 µM].

For the compound `CC1(C)OC(=O)CC(O)C2(C)C1CC(=O)C1(C)C2C(O)CC2(C)C(c3ccoc3)OC(=O)C3OC321` (centres undefined), the Potency result in assay [1] and in assay [2] was “inactive” in each case.

Consider `COc1cc(C)c(C(=O)O[C@@H]2[C@H](O)[C@@H](CO)O[C@H]2n2ccc(=O)[nH]c2=O)c(OC)c1`, for which the Potency result in assay [1] and in assay [2] was “inactive” throughout.

As to `CC1CC=C2C1CC1(O)C(=O)CC2(C)C1(C)CO` (centres undefined), the Potency result in assay [1] and in assay [2] was “inactive” throughout.

For `CC(=O)/C=C/C1(O)C(C)CC(O[C@@H]2O[C@H](CO)[C@@H](O)[C@H](O)[C@H]2O)CC1(C)C` (some centres undefined), the Potency result in assay [1] and in assay [2] was “inactive” throughout.

For `CC(=O)/C=C/C1(O)C(C)(C)CC(O)CC1(C)O` (centres undefined), the Potency result in assay [1] and in assay [2] was “inactive” throughout.

In the case of `C[C@@H](CC[C@@H]1[C@@]2(C)CCCC(C)(C)C2CC[C@@]1(C)O)CC(=O)O` (some centres undefined), the Potency entry in assay [1] and in assay [2] was “inactive” each time.

In the case of `C=CCC1=C[C@]2(OC)[C@H](C)[C@@H](c3ccc(OC)c(OC)c3)O[C@]2(OC)CC1=O`, the Potency entry in assay [1] and in assay [2] was “inactive” throughout.

Consider `O=C(O)CCc1cc2ccoc2cc1O[C@@H]1O[C@H](CO)[C@@H](O)[C@H](O)[C@H]1O`, for which the Potency entry in assay [1] and in assay [2] was “inactive” each time.

Consider `COc1cc(C2Oc3c(OC)cc(CCCO)cc3C2CO)ccc1O` (centres undefined), for which the Potency result in assay [1] and in assay [2] was “inactive” in each case.

For `COc1ccc(O[C@@H]2O[C@H](CO)[C@@H](O)[C@H](O)[C@H]2O)cc1OC`, the Potency result in assay [1] and in assay [2] was “inactive” in each case.

With `C[C@H](/C=C/[C@@]1(O)[C@H](C)CC(=O)CC1(C)C)O[C@@H]1O[C@H](CO[C@@H]2OC[C@@H](O)[C@H](O)[C@H]2O)[C@@H](O)[C@H](O)[C@H]1O`, the Potency result in assay [1] and in assay [2] was “inactive” in each case.

Turning to `COc1cc2nc(=NC(=O)c3cccnc3)n3c(c2cc1OC)NCC3`, the Potency entry in assay [1] and in assay [2] was “inactive” each time.

Turning to `CC1=COC(OC2OC(CO)C(O)C(O)C2O)C2C(CO)CC(OC(=O)/C=C/c3ccc(O)cc3)C12` (centres undefined), the Potency entry in assay [1] and in assay [2] was “inactive” in each case.

For the compound `O=C(N[C@@H]1CC[C@@H](c2cccc(F)c2F)CN(CC(F)(F)F)C1=O)N1CCC(n2c(=O)[nH]c3ncccc32)CC1`, the Potency entry in assay [1] and in assay [2] was “inactive” each time.

With `O=S(=O)(O)c1ccc(Nc2ncnc3c2ncn3[C@@H]2O[C@H](CO)[C@@H](O)[C@H]2O)cc1`, the Potency entry in assay [1] and in assay [2] was “inactive” in each case.

As for `CC1(C)CC[C@]2(C(=O)O)CC[C@]3(C)C(=CCC4[C@@]5(C)C[C@@H](O)[C@H](O)[C@@](C)(CO)C5[C@H](O)C[C@]43C)[C@@H]2C1` (some centres undefined), the Potency result in assay [1] and in assay [2] was “inactive” in each case.

`COC(=O)C1=CO[C@@H](O[C@@H]2O[C@H](CO)[C@@H](O)[C@H](O)[C@H]2O)/C(=C\CO)[C@@H]1CC(=O)OCCc1ccc(O)cc1`: the Potency entry in assay [1] and in assay [2] was “inactive” throughout.

`CC1=C2C(=O)C=C(CO)C2[C@H]2OC(=O)[C@H](C)[C@@H]2[C@@H](OC(=O)Cc2ccc(O)cc2)C1` (some centres undefined): the Potency result in assay [1] and in assay [2] was “inactive” in each case.
